{
  "source": "the OligoGym collection",
  "data": [
    {"target": "NAGA", "assay": "pooled miR-30 sensor sort-seq; sequence = guide strand", "conditions": "shRNA", "values": [
      {"sequence": "TTGATGATCACTGTGAAGTTGG", "sensor-assay potency score (higher = more potent)": 0.614},
      {"sequence": "TTGTCCAGCATCAGCACCTGGG", "sensor-assay potency score (higher = more potent)": -0.84},
      {"sequence": "TTGATTTTGATCATGAGTGGAT", "sensor-assay potency score (higher = more potent)": 0.182},
      {"sequence": "TCATATATCACAGACCCGGTGA", "sensor-assay potency score (higher = more potent)": -0.0849},
      {"sequence": "TTGGACAGGGCATAGAACCTGG", "sensor-assay potency score (higher = more potent)": -0.532},
      {"sequence": "TGAAGTTGGTTTCATCTCGGAG", "sensor-assay potency score (higher = more potent)": -0.453},
      {"sequence": "TTTTCCTTGTGAATCCTGCGTC", "sensor-assay potency score (higher = more potent)": 0.331},
      {"sequence": "TTGTCCAGTGTGGTGCCTGGGT", "sensor-assay potency score (higher = more potent)": -0.646},
      {"sequence": "TTGAGCATGTCTACCTTCCACT", "sensor-assay potency score (higher = more potent)": -1.03},
      {"sequence": "TTCGAAAACTTCCAAATCCTGA", "sensor-assay potency score (higher = more potent)": -0.213},
      {"sequence": "TTCGATGAGAGATTTTTCCTTG", "sensor-assay potency score (higher = more potent)": 0.59},
      {"sequence": "TTGCTCAGCAACGTCTGTGGGG", "sensor-assay potency score (higher = more potent)": -0.463}
    ]},
    {"target": "NAGPA", "assay": "pooled miR-30 sensor sort-seq; sequence = guide strand", "conditions": "shRNA", "values": [
      {"sequence": "AGTAGCAAGTCGTCGTCGCGGG", "sensor-assay potency score (higher = more potent)": -1.2},
      {"sequence": "TCTCGTCACACTCTGTGGCTTG", "sensor-assay potency score (higher = more potent)": 0.00905},
      {"sequence": "TTTCAGCAGGAACTCCGCCATT", "sensor-assay potency score (higher = more potent)": -1.66},
      {"sequence": "TTCATGCGGAAGAAGCCGCCGT", "sensor-assay potency score (higher = more potent)": -0.589}
    ]}
  ]
}
